Screening data: PubChem BioAssay, National Center for Advancing Translational Sciences (NCATS)
D1 ag = agonists of human D1 dopamine receptor; 360,000 compounds, 1% hits; HEK293 T-REx D1 cells, calcium flux, agonist mode; activation, % at 2 µM; AID 504660; P21728
Target sequence (P21728 whole entry, looked up): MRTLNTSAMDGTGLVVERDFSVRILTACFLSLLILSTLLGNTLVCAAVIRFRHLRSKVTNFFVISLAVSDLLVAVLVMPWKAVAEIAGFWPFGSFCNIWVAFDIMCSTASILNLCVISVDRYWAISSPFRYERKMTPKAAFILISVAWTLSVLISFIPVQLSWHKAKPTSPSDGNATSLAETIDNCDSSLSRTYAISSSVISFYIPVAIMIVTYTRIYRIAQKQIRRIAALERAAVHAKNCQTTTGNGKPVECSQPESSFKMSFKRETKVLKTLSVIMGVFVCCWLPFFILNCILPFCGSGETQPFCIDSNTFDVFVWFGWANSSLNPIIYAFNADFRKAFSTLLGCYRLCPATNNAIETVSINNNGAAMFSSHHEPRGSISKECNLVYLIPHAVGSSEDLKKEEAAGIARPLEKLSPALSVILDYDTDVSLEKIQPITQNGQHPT
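Inducible HEK293 T-REx D1 cells, force-coupled to calcium signalling, were plated at 4000 cells/well with tetracycline and held overnight at 30 C. After no-wash calcium dye loading, compound-evoked calcium rise over 180 s flagged agonists.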
D1 PAM = human D1 dopamine receptor positive modulation; HEK293 TREx D1 cells, calcium flux, dopamine EC20 potentiation; AID 504651; potentiation, % at 10 µM; 360,000 compounds, 0.036% hits; in the data active means potentiation above about 30%
TRHR enhancer = TRH receptor (human) allosteric enhancement. P34981. TRHR cells, fluo-8 calcium fluorescence, EC20 TRH enhancement. enhancement, % at 2 µM. 360,000 compounds, 0.66% hits; in the data active means enhancement above about 30%
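Enhancer read-out: after compound pinning and an initial kinetic agonist-mode read, an EC20 of TRH (10 nM final) was injected and fluo-8 calcium signal (Ex 480/Em 530) followed at 1 s/cycle for 100 cycles in TRHR-expressing cells.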
D1 antag = antagonists of human D1 dopamine receptor; P21728; HEK293 TREx D1 cells, calcium flux, dopamine EC80; hits give low values; activity change, negative = inhibition, % at 10 µM; 360,000 compounds, 3.2% hits; in the data active means activity change below about -30%
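Cells carrying a force-coupled, tetracycline-inducible human D1 receptor report calcium flux. Each well gets a 10 s baseline, compound with 180 s monitoring, then an EC80 dopamine stimulus with a second 180 s kinetic read.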
TRHR agonist = activates the human TRH receptor; 360,000 compounds, 0.18% hits; activation, % at 2 µM; TRHR cells, calcium flux fluo-8, FDSS agonist mode; P34981
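Agonist-mode FDSS calcium read (Ex 480/Em 530, 1 s cycles) in 1536-well TRHR cells with fluo-8 dye, after 10-cycle baseline and 23 nL compound addition; TRH at EC20 (10 nM final) added afterwards for the enhancer phase.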
A number is an active result; i = inactive; ! = a repeat was not active. Most compounds without a hit are left out; they make up all but 4.6% or so of the library. Unless noted, no stated cut-off is given here; in the data, active means activation above about 30%; inactive means the rest.

SMILES	D1 ag	D1 PAM	TRHR enhancer	D1 antag	TRHR agonist
O=S(=O)(O)c1nc2ccccc2n1Cc1cccc2ccccc12	i	i	i	i	i
CCc1ccc(NC(=O)C2CCN(S(=O)(=O)c3c(C)noc3C)CC2)cc1	i	i	i	i	i
COc1ccc(C2=Nc3ccc(F)cc3NC(c3cccc(C(F)(F)F)c3)=N2)cc1	i	i	i	i	i
Cn1c(CN2CCCCC2)nc2cc(NS(=O)(=O)c3ccc(Cl)cc3)ccc21	52	i	i	i	i
CCCCCC[N+](C)(C)CC/C=C1/c2ccccc2Sc2ccc(Cl)cc21	i	i	i	-38.3	i
CC1(C)C2CCC1(CS(=O)(=O)N1CCN(c3ccc(F)cc3)CC1)C(=O)C2 (configuration not stated)	i	i	i	i	i
COC(=O)c1ccc(N2CCN(C(C)=O)CC2)c(NC(=O)c2cccnc2)c1	i	i	i	i	i
COc1ccc(NC(=O)c2c([N+](=O)[O-])c(C(C)(C)C)nn2C)cc1	i	i	i	i	i
N#Cc1c([N+](=O)[O-])cc([N+](=O)[O-])cc1S(=O)(=O)Cc1ccccc1	i	i	i	-35	i
O=C(CCc1ccccc1)N1CCc2c([nH]c3ccccc23)C1c1ccc(Cl)cc1 (configuration not stated)	i	i	i	i	i
Cc1ccc2c(c1)[nH]c1c(=O)n(CCC3=CCCCC3)cnc12	i	i	i	-31.7	i
CC(C)N(Cc1nc(-c2ccccc2)no1)C(=O)CCCN1C(=O)c2ccccc2C1=O	i	i	i	-49	i
O=C(N[C@@H](Cc1ccccc1)C(=O)OCc1ccccc1)c1nc[nH]c1C(=O)N1CCc2ccccc2C1	i	i	i	i	i
CCOC(=O)Cn1c(=O)n(C2CCCCC2)c2nc(-c3cccc(F)c3)nc(C(N)=O)c21	i	i	i	i	i
Cc1cccc(N(C)S(=O)(=O)c2ccc(-c3cc(C)no3)s2)c1	33!	i	i	i	i
Cc1oc(-c2cccc(Cl)c2)nc1CN1CCCC(C(=O)NCc2ccco2)C1 (configuration not stated)	i	i	i	-41	i
COc1ccc(S(=O)(=O)N2CCC(C(=O)Nc3ccccc3)CC2)cc1OC	i	i	i	i	i
CCCCC(=O)N1CCN(c2nc(-c3ccc(F)cc3)cs2)CC1	i	i	i	-30.5	i
Fc1ccc(-n2cc(CNCCc3cccnc3)c(-c3ccccc3Cl)n2)cc1	61.5	i	i	i	i
CN1C(=O)Cc2cc(S(=O)(=O)NCCc3ccc(Cl)cc3)ccc21	i	i	40!	i	i
CCn1nc(C)cc1C(=O)NC1CC(C)(C)Cc2c1cnn2-c1cccc(F)c1 (configuration not stated)	i	i	i	-64.2	i
Cc1nn(C(C)C(=O)NCC2CCCO2)c(=O)c2c1sc1ccccc12 (configuration not stated)	i	i	i	i	i
CNC(=O)CSc1nc2cccnc2n1C1CCCCC1	i	i	i	i	i
COc1ccc(Nc2cc(C(=O)NCCCN3CCOCC3)c3ccccc3n2)cc1	i	i	i	i	i
CC1(C)C2CC=C(/C=N/NC(=O)c3ccc(O)cc3)C1C2 (configuration not stated)	i	i	i	-32	i
SMILES	D1 ag	D1 PAM	TRHR enhancer	D1 antag	TRHR agonist
O=C(c1ccc2c(c1)OCO2)C1CCCN(Cc2cc(F)ccc2-n2cccn2)C1 (configuration not stated)	i	i	i	-36	i
COc1ccc(-c2nc(C)c(CCNC(=O)C(=O)Nc3cc(C)cc(C)c3)s2)cc1OC	i	i	i	i	i
Fc1ccc(-n2ncc3c(Nc4cccc(Cl)c4)ncnc32)cc1	i	i	i	i	i
CN1CCc2c(sc3c2C(=O)NC(c2ccc(OC(=O)c4ccc(Cl)cc4)cc2)N3)C1 (configuration not stated)	145	i	i	i	71
Cc1[nH][nH]c(=O)c1C(c1ccc(-c2cccc(Cl)c2)o1)c1c(C)[nH][nH]c1=O	i	i	i	i	i
Cc1cc(NC(=O)COc2cccc3cccnc23)no1	i	i	i	i	i
O=C(C[n+]1cc(-c2ccc(Cl)cc2)n2c1CCC2)Nc1nc(-c2ccccc2)cs1	i	i	i	-61	i
Cc1ccccc1OCCOC(=O)c1ccc(S(=O)(=O)N2CCCC2)cc1	i	i	i	-30.8	i
CCC1=Nc2cc(C(=O)NCc3cccnc3)ccc2Sc2ccc(C)cc21	i	i	i	-76.3	i
CC(=O)c1ccc(N2CCN(S(=O)(=O)c3ccc(-c4cc(C(F)(F)F)on4)s3)CC2)cc1	i	i	i	-30.8	i
COc1ccc(C(=O)Nc2nc3c(s2)Cc2c(Br)ccc(OC)c2-3)cc1OC	i	i	i	i	i
COc1ccc(NC(=O)c2ccco2)cc1NC(=O)C(C)(C)Oc1ccc(Cl)cc1	i	i	i	i	i
COc1ccc(N2C(N)=NC(N)=NC2(C)C)cc1	i	i	i	i	i
CC1CCN(S(=O)(=O)c2cccc(S(=O)(=O)N3CCOCC3)c2)CC1	i	i	i	i	i
C[C@@H](C(=O)NCc1c(F)cccc1Cl)N1C(=O)N2CCc3c([nH]c4ccccc34)[C@@]2(C)C1=O	i	i	i	i	i
Cc1cc(C)cc(N2CCn3c2nc2c3c(=O)n(Cc3c(F)cccc3Cl)c(=O)n2C)c1	i	i	i	-31	i
O=C1COc2ccc(C(=O)COC(=O)CCSc3ccccc3)cc2N1	i	i	i	-31	i
Cc1ccc(CN(Cc2cccn2-c2nnc(N3CCCC3=O)s2)C(=O)Nc2ccccc2C(F)(F)F)cc1	i	i	i	i	i
CCCC(C)NC(=O)c1cccc(Oc2ccccc2)c1 (configuration not stated)	33	i	i	i	i
CC1CCN(S(=O)(=O)c2ccc3c(c2)N(CC(=O)NC(C)c2ccccc2)C(=O)CS3)CC1 (configuration not stated)	i	i	i	i	i
CCCCCc1cc(O)c2c(C)cc(=O)oc2c1	108	i	i	i	i
Cc1ccccc1CN1CCc2c(OCC(=O)N3CCCCC3)cccc2C1=O	i	i	i	-41	i
